According to the supplement of paper PMC10121225:
Structures can show the parent of a compound that is named as a salt.

tested on: hN + hpA co-culture (H1 iNGN2 human neurons + human primary astrocytes); experiment: presynaptic density (SYNAPSIN1 puncta per MAP2 neurite area), Z-score vs DMSO controls; higher = more presynaptic puncta (synapse-promoting); conditions: 3 µM; 72 h
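Note: immunostained co-cultures imaged by high-content microscopy, Z-score per plate against mean and SD of 0.1% DMSO wells, compounds added on differentiation day 18, analysed day 21.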

Row | Structure (SMILES) | presynaptic density (Z-score)
1 | CC(C(O)c1ccc(O)cc1)N1CCC(Cc2ccccc2)CC1 (stereo not drawn) [Ifenprodil Tartrate_Selleck] | -0.233
2 | COc1cc(Nc2c(C#N)cnc3cc(OCCCN4CCN(C)CC4)c(OC)cc23)c(Cl)cc1Cl [Bosutinib (SKI 606)] | -1.36
3 | CN(Cc1cnc2nc(N)nc(N)c2n1)c1ccc(C(=O)N[C@@H](CCC(=O)O)C(=O)O)cc1 [Methotrexate] | -0.494
4 | O=C(Nc1cccc(Cl)c1)Nc1ncc(CCNc2ncnc3ccsc23)s1 [SNS-314 Mesylate] | -0.232
5 | Cc1ccc(C(=O)N(CCCN)[C@@H](c2nc3cc(Cl)ccc3c(=O)n2Cc2ccccc2)C(C)C)cc1 | -0.26
6 | CCCCN1CCCCC1C(=O)Nc1c(C)cccc1C (stereo not drawn) [Bupivacaine HCl] | -0.239
7 | Oc1nc(-c2ccc(C(F)(F)F)cc2)nc2c1CSCC2 | 0.167
8 | Cc1nnc(C(=O)NC(C)(C)c2nc(C(=O)NCc3ccc(F)cc3)c(O)c(=O)n2C)o1 [Raltegravir (MK-0518)] | -0.683
9 | Cc1ccc(NC(=O)c2ccc(CN3CCN(C)CC3)cc2)cc1Nc1nccc(-c2cccnc2)n1 [Gleevec (Imatinib)] | -0.283
10 | COc1cc(N2CCC(N(C)C)CC2)ccc1Nc1ncc(Cl)c(Nc2ccccc2P(C)(C)=O)n1 | 0.449
11 | Cc1[nH]c2ccccc2c1CCNCc1ccc(/C=C/C(=O)NO)cc1 [Panobinostat (LBH589)] | 4.81
12 | N#Cc1c(O)c2c(-c3ccc(-c4ccccc4O)cc3)csc2[nH]c1=O | -1.26
13 | NC(=O)c1ccc(-c2nc(-c3ccc4c(c3)OCO4)c(-c3ccccn3)[nH]2)cc1 | 0.232
14 | CC(CCc1ccccc1)NCC(O)c1ccc(O)c(C(N)=O)c1 (stereo not drawn) [Labetalol HCl] | -0.733
15 | COc1cc(-c2ncn(/C=C\C(=O)OC(C)C)n2)cc(C(F)(F)F)c1 | -0.959
16 | O=c1cc(-c2ccc(O)cc2)oc2cc(O)cc(O)c12 [Apigenin] | 0.0449
17 | Oc1ccc2ccccc2c1SSc1c(O)ccc2ccccc12 [1-1-Dithiodi-2-naphthtol] | -0.787
18 | NCc1c[nH]c(=S)n1C1CCc2c(F)cc(F)cc2C1 [(R)-Nepicastat HCl] | 0.738
19 | COc1cc(OC)c(NC(=O)Nc2cc(C)on2)cc1Cl | -0.694

Row | Structure (SMILES) | presynaptic density (Z-score)
20 | CC(C)(F)C[C@H](N[C@@H](c1ccc(-c2ccc(S(C)(=O)=O)cc2)cc1)C(F)(F)F)C(=O)NC1(C#N)CC1 [Odanacatib (MK-0822)] | -0.252
21 | COc1cc(F)c(C(C)C)cc1-c1ccc(C(F)(F)F)cc1CN1C(=O)O[C@H](c2cc(C(F)(F)F)cc(C(F)(F)F)c2)[C@@H]1C [Anacetrapib (MK-0859)] | -0.588
22 | O=C(Nc1ccccc1Br)N[C@@H]1CCN(c2ccc(C(F)(F)F)cn2)C1 | -1.47
23 | COc1ccccc1N1CCN(CC(O)COc2cccc3ccccc23)CC1 (stereo not drawn) | -0.464
24 | COC1CC2CCC(C)C(O)(O2)C(=O)C(=O)N2CCCCC2C(=O)OC(C(C)CC2CCC(OC(=O)C(C)(CO)CO)C(OC)C2)CC(=O)C(C)C=C(C)C(O)C(OC)C(=O)C(C)CC(C)C=CC=CC=C1C (stereo not drawn) [Temsirolimus (CCI-779] | 0.145
25 | O=C1c2ccccc2-c2n[nH]c3cccc1c23 [Anthra[1-9-cd]pyrazol-6(2H)-one] | 0.183
26 | CCc1nc(N)nc(N)c1-c1ccc(Cl)cc1 | -0.391
27 | C#Cc1cccc(Nc2ncnc3cc4c(cc23)OCCOCCOCCO4)c1 [Icotinib] | -0.0135
28 | CCCCCCCCc1ccc(CCC(N)(CO)CO)cc1 [Fingolimod (FTY720) HCl] | 0.342
29 | Cc1cn([C@H]2C=C[C@@H](CO)O2)c(=O)[nH]c1=O [Stavudine (d4T)] | 0.723
30 | Cc1ccc(S(=O)(=O)OCC(=O)Nc2ccc(C(=O)O)c(O)c2)cc1 | -0.554
31 | CC(C)(C)c1nc(-c2cccc(NS(=O)(=O)c3c(F)cccc3F)c2F)c(-c2ccnc(N)n2)s1 | 0.941
32 | Cc1cc(-c2ccc(CC(=O)Nc3ccc(-c4cccnc4)cc3)cc2)ccn1 | 0.0884
33 | C=CC(=O)N1CCC[C@@H](n2nc(-c3ccc(Oc4ccccc4)cc3)c3c(N)ncnc32)C1 | -0.341
34 | CC1=C(/C=C/C(C)=C/C=C/C(C)=C\C(=O)O)C(C)(C)CCC1 [Isotretinoin] | -2.56
35 | O=C(Nc1cccnc1)N1CCC(Cc2cccc(Oc3ccc(C(F)(F)F)cn3)c2)CC1 | -1.87
36 | Cc1noc(-c2ccc(CSCCC(=O)O)cc2)c1NC(=O)OC(C)c1ccccc1Cl (stereo not drawn) | 0.975
37 | C[C@H]1COC2=C1C(=O)C(=O)c1c2ccc2c1CCCC2(C)C | 0.405
38 | CCOC(=O)CCNc1cc(N2CCc3ccccc3CC2)nc(-c2ccccn2)n1 | -3.3
